Measurements from PubChem BioAssay.
The source made the active and inactive calls.

How the values were obtained:
Albumin (Bos taurus) = Albumin (Bos taurus) (UniProt P02769); assay: compounds binding labelled BSA control protein – biochemical, small-molecule microarray, Alexa647 label, 635/667 nm fluorescence, artefact control for SMM control protein annotation, profiling panel (AID 1118); details: BSA-A647 binding, fluorescence 635 nm, higher = more signal;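 further: score merges 667 nm emission intensity and signal-to-noise per printed compound spot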
[1] = probe aXIP binding to arrayed compounds – biochemical, NeuroSMM set, 635/667 nm fluorescence, primary screen (AID 1119); details: small-molecule microarray, higher = more signal, called active from +8 up or from −8 down;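 further: probe is the protein aXip251-270 applied at 1 µg/mL to compound-printed slides; binding of probe to printed compounds measured as 667 nm fluorescence plus signal to noise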
[2] = probe aNOTCH3 binding on compound microarray – biochemical, small-molecule microarray, 635/667 nm fluorescence, primary screen (AID 1120); details: higher = more signal;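 further: probe is a biotin-tagged antibody raised against NOTCH3 rather than NOTCH3 protein; score merges spot fluorescence near 667 nm with spot signal to noise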
[3] = probe aNOTCH2 binding on compound microarray – biochemical, small-molecule microarray, 635/667 nm fluorescence, primary screen (AID 1121); details: higher = more signal;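 further: score merges feature fluorescence read at 667 nm with its signal to noise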
[4] = target: Carbonic anhydrase 2 (Homo sapiens) (UniProt P00918); assay: compounds binding carbonic anhydrase 2 – biochemical, small-molecule microarray, Alexa647-labelled CAII, profiling panel (AID 1122); details: CAII-A647 binding fluorescence, higher = more signal
[5] = COS7 lysate on small-molecule microarray, probe aHis, 635 nm (AID 1123); details: COS7 cell lysate, fluorescence, higher = more signal;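 further: z-score combines 667nm fluorescence intensity with signal-to-noise per printed compound spot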
[6] = probe aLAP1 signal on lysate-treated microarray – cell lysate, small-molecule microarray, COS7 lysate, primary screen (AID 1124); details: probe aLAP1, fluorescence, higher = more signal;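 further: lysate comes from COS7 cells expressing LAP1 and is applied at 0.3 µg/mL; score merges spot fluorescence near 667 nm with signal-to-noise over triplicate slides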
Sam68 (KHDRBS1) = assay: compounds binding KHDRBS1 protein – biochemical, small-molecule microarray, 635 nm fluorescence, primary screen (AID 1125); details: higher = more signal;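 further: score merges 667 nm channel intensity with signal to noise over triplicate slides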
[7] = tested on: Chordin-like protein 2 (CHRDL2); assay: compounds binding chordin-like 2 – biochemical, small-molecule microarray, 635 nm fluorescence, primary screen (AID 1126); details: fluorescence 635 nm, higher = more signal;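 further: printed compound slides probed with Chrdl2 protein at 4 µg/mL for 1 h at 4 C; score merges 667 nm emission intensity with signal to noise over three replicate slides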
[8] = target: Concanavalin-A (Canavalia ensiformis) (UniProt P02866); assay: compounds binding concanavalin A lectin – biochemical, small-molecule microarray, Alexa647 label, 635 nm, artefact control for SMM control protein annotation, primary screen (AID 1127); details: ConA-A647 binding fluorescence, higher = more signal;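 further: z combines 667 nm emission intensity with signal-to-noise across three replicate slides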
Sequence of Concanavalin-A (Canavalia ensiformis) (P02866 whole entry, looked up): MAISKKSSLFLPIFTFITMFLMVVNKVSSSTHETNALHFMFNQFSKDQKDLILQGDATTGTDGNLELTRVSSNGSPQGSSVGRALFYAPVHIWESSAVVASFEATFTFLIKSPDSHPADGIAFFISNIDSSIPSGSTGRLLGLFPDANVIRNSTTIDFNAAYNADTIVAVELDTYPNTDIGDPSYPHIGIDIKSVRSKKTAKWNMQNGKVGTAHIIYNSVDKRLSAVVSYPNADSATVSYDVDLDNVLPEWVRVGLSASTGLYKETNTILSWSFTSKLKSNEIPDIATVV

Sequence of Albumin (Bos taurus) (P02769 whole entry, looked up): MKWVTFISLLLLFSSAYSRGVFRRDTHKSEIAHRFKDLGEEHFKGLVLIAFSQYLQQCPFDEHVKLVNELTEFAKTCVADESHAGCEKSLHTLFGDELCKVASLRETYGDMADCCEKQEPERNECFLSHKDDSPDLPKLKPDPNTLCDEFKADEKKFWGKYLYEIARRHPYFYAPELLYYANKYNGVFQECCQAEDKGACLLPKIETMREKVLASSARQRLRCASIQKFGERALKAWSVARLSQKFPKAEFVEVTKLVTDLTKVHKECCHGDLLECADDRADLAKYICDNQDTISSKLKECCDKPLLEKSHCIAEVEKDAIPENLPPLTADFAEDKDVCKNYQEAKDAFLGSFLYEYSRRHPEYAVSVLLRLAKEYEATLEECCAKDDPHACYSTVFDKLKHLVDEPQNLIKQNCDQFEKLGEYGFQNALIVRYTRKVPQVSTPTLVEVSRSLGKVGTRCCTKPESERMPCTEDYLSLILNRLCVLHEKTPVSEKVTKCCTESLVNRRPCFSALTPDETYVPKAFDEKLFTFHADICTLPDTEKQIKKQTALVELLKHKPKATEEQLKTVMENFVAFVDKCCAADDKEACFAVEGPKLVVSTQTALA

SMILES | composite z-score (Albumin (Bos taurus)) | composite Z-score [1] | composite z-score [2] | composite z-score [3] | composite z-score [4] | composite z-score [5] | composite z-score [6] | composite z-score (Sam68 (KHDRBS1)) | composite z-score [7] | composite z-score [8]
C=CCOC(=O)[C@@H]1[C@H]2C(=O)O[C@H](c3ccccc3)[C@H](c3ccccc3)N2[C@H](c2ccc(OCCOC(=O)[C@H]3C[C@H]4C(=O)N5CCC[C@H]5C(=O)N4[C@H]3c3ccc(O)cc3)cc2)[C@@]12C(=O)Nc1ccc(I)cc12 | -1.18 | 0.76 (inactive) | -0.213 | 0.0701 | 0.339 | 1.58 | -0.299 | 1.3 | 1.09 | 1.13
C=C(CCCC)/C(=C/C[C@@H](OC(C)=O)c1ccc(OCCO)cc1)c1cnc2ccccc2c1 | 0.631 | -0.302 (inactive) | 0.0964 | -0.0942 | 0.718 | 0.696 | 0.35 | 1.28 | 0.963 | 0.555
COc1cc2c(cc1O)C(c1cccs1)N(C)CC2 (stereo not given) | 0.393 | -0.0667 (inactive) | -0.28 | -0.182 | 0.311 | 0.0056 | -0.465 | -1.2 | -0.231 | -1.2
C=C(COC)C(=O)CC[C@@H](OC(C)=O)c1ccc(CO)o1 | -0.0861 | 0.365 (inactive) | -0.0311 | 0.169 | 0.662 | -0.137 | -0.311 | 0.298 | 1.13 | 0.0796
NC(=O)[C@@H]1[C@H]2C(=O)O[C@H](c3ccccc3)[C@H](c3ccccc3)N2[C@H](c2ccc(O)cc2)[C@@]12C(=O)Nc1ccccc12 | 0.257 | -0.622 (inactive) | -0.288 | -0.155 | 0.75 | 2.37 | 0.691 | 0.203 | -1.73 | -0.161
NCCCCCNC(=O)[C@@H]1C[C@@H]2C(=O)N[C@@H](Cc3ccccc3)C(=O)N2[C@@H]1c1ccc(O)cc1 | 0.507 | 0.839 (inactive) | -0.0716 | -0.108 | 0.231 | 2.21 | -0.304 | 1.24 | -0.129 | 0.968
O=C1C2C=CC(C(O)Cc3ccccc3)N(n3cnnc3)C2C(=O)N1Cc1ccccc1 (stereo not given) | 1.03 | -0.188 (inactive) | 0.206 | 0.0248 | 0.449 | 1.14 | 0.75 | 0.646 | -0.748 | 0.779
CCCC[C@@H]1C[C@H]1[C@@H](NC(=O)c1ccco1)c1ccccc1C(F)(F)F | 0.706 | -0.234 (inactive) | 1.91 | 0.752 | 0.561 | 1.09 | 0.451 | -0.215 | 0.23 | 0.418
CN1C(=O)C2C=CC(C(O)c3ccco3)N(Nc3ccccc3)C2C1=O (stereo not given) | -0.152 | 0.472 (inactive) | 0.0974 | -0.0267 | 0.803 | -0.039 | 0.574 | 0.68 | 0.685 | 0.477
COC(=O)[C@@]1(Cc2ccc(F)cc2)[C@H]2c3cc(C(=O)N(C)C)n(Cc4ccc(Cl)c(C(F)(F)F)c4)c3C[C@H]2CN1C(=O)c1ccccc1 | 1.03 | 0.623 (inactive) | 0.405 | 0.266 | 0.77 | 3.26 | 1.05 | 1.31 | -0.899 | 1.15
COc1ccc([C@H]2OC[C@@H]3C[C@@H](Cc4ccccc4)C(=O)N32)cc1 | -0.127 | 0.584 (inactive) | 0.111 | -0.164 | 0.796 | 0.39 | -0.123 | 0.338 | 0.377 | 0.143
COc1cc2c(cc1OC)CN(C(=O)[C@@H]1[C@H]3C(=O)O[C@H](c4ccccc4)[C@H](c4ccccc4)N3[C@H](c3ccc(O)cc3)[C@@]13C(=O)Nc1ccccc13)CC2 | 0.551 | 0.799 (inactive) | -0.0647 | -0.117 | 0.622 | 1.74 | 0.169 | 0.751 | 0.257 | 1.13
COc1ccc([Si](C)(C)[C@@H]2[C@@H](CCO)O[C@]3(C(=O)N(Cc4ccc(N(C=O)c5ccccc5)cc4)c4ccccc43)[C@H]2C)cc1 | 0.842 | -0.119 (inactive) | 0.0842 | -0.0621 | 0.285 | 0.313 | -0.456 | 0.495 | -0.402 | 0.786
O=C1NC(=O)C2C1C=CC(C(O)c1cc(C(F)(F)F)cc(C(F)(F)F)c1)N2Nc1ccccn1 (stereo not given) | 0.0063 | 0.416 (inactive) | -0.0972 | -0.0486 | 0.673 | 2.15 | 0.536 | 0.079 | 0.673 | 0.297
C=CC1(C(=O)OC)CC=C(C(=O)OC)CC1 (stereo not given) | 0.714 | 0.257 (inactive) | -0.0077 | -0.0661 | 0.613 | 0.732 | 0.872 | 0.82 | 0.556 | 0.339
O=C1C2C=CC(C(O)c3cc(C(F)(F)F)cc(C(F)(F)F)c3)N(n3cnnc3)C2C(=O)N1Cc1ccccc1 (stereo not given) | 0.184 | -0.0461 (inactive) | -0.0391 | 0.392 | 0.68 | 1.58 | -0.0088 | 0.824 | -1.04 | 0.516
COc1ccc([Si](C)(C)[C@@H]2[C@@H](CC(=O)N3CCC[C@H]3CO)O[C@]3(C(=O)N(c4ccccc4)c4ccccc43)[C@H]2C)cc1 | 0.569 | 0.723 (inactive) | -0.0377 | -0.147 | 0.575 | 1.12 | 0.237 | 1.3 | 0.553 | 0.894

SMILES | composite z-score (Albumin (Bos taurus)) | composite Z-score [1] | composite z-score [2] | composite z-score [3] | composite z-score [4] | composite z-score [5] | composite z-score [6] | composite z-score (Sam68 (KHDRBS1)) | composite z-score [7] | composite z-score [8]
CC(C)C[C@@H]1NC(=O)[C@H](C(C)C)NC(=O)[C@@]23C(=O)N[C@@H](Cc4ccccc4)C2[C@H](C)[C@@]2(C)O[C@H]2C3/C=C/CC/C=C/CNC1=O (stereo not given in full) | 0.371 | 0.131 (inactive) | 0.0694 | -0.126 | 0.532 | 1.28 | -0.0375 | 1.29 | 0.806 | 0.271
O=C1[C@@]23C=C(Br)[C@H](C[C@@H]2CCOC3)[C@@]12CO2 | -0.169 | -0.775 (inactive) | 0.146 | -0.162 | -0.0433 | -0.128 | 0.522 | 0.166 | 0.518 | 0.311
O=C(NCCN1CCOCC1)C1N=C(c2ccc(OCCCO)cc2)N(c2ccccc2)O1 (stereo not given) | 0.439 | 0.267 (inactive) | 0.0261 | 0.119 | 0.835 | 2.79 | 0.908 | 1.3 | 1.41 | 0.691
CC(=O)n1cc(C(O)C2C=CC3C(=O)N(c4ccccc4)C(=O)C3N2Nc2ccc([N+](=O)[O-])cc2)c2ccccc21 (stereo not given) | 0.932 | 0.406 (inactive) | 0.0159 | 0.386 | 0.778 | 2.22 | 1.33 | 1.34 | -1.4 | 0.823
CCOC(=O)C[C@H]1[C@H](OC(=O)c2ccc(-c3ccccc3)cc2)[C@@H](NC(=O)Cc2ccc(OC)cc2)c2cc(OCCCO)ccc2N1C(=O)c1ccccc1 | 0.167 | 0.0175 (inactive) | 0.15 | -0.135 | -0.0516 | 0.614 | -0.105 | 0.264 | -0.348 | 0.0776
[N-]=[N+]=Nc1ccccc1[C@@H]1OC(c2ccc(OCCCO)cc2)=N[C@]1(Cc1ccccc1)C(=O)N1CCOCC1 | 0.309 | -0.174 (inactive) | 0.619 | 0.0117 | 0.312 | 2.23 | 0.115 | 1.31 | 0.0383 | 1.09
COC(=O)[C@@]1(CCC(=O)OC(C)(C)C)N=C(c2ccc(OCCCO)cc2)O[C@H]1c1ccccc1N=[N+]=[N-] | 0.373 | 0.455 (inactive) | -0.076 | -0.127 | 0.508 | 1.95 | 0.333 | 0.201 | -0.436 | 0.721
C=C(C(=O)CC[C@@H](OC(=O)c1cccnc1)c1ccccc1OCCO)C(C)C | 0.116 | 0.59 (inactive) | 0.0909 | -0.092 | 0.638 | 0.206 | 1.51 | 0.489 | 0.411 | -0.67
COC(=O)[C@@]1(CCS(=O)(=O)c2ccccc2)N=C(c2ccc(OCCCO)cc2)O[C@H]1c1ccccc1CN=[N+]=[N-] | -0.307 | 0.559 (inactive) | 0.0807 | 0.0657 | 0.691 | 2.4 | 0.372 | 1.34 | -0.149 | 1.08
COCCOC(=O)N1C(=O)[C@@]2(c3cc(C#Cc4ccc(OC)cc4)ccc31)[C@H](c1ccc(OCCO)cc1)N1[C@H](c3ccccc3)[C@H](c3ccccc3)OC(=O)[C@H]1[C@@H]2C(=O)N1CCN(c2ncccn2)CC1 | -0.701 | -0.799 (inactive) | -0.0311 | -0.102 | 0.357 | 0.977 | 0.182 | 1.33 | 0.575 | 1.11
C=C[C@@H](COC(=O)OC(C)(C)C)N(Cc1ccc(OC)cc1)S(=O)(=O)c1ccc(Br)cc1 | -0.0125 | 0.342 (inactive) | 0.185 | -0.154 | -0.0303 | 0.456 | -0.024 | 0.828 | 0.708 | 0.802
CC(C)C(=C=CC[C@H](O)c1ccc(OCCO)cc1)CCO | 0.467 | -0.435 (inactive) | -0.116 | -0.174 | 0.228 | 1.83 | 0.182 | 1.28 | 0.489 | 0.549
COc1cc(NN2C(C(O)c3ccco3)C=CC3C(=O)N(c4ccccc4)C(=O)C32)cc(OC)c1OC (stereo not given) | 0.877 | 0.32 (inactive) | -0.0328 | -0.139 | 0.574 | 1.13 | 0.166 | 0.203 | -0.776 | 0.498
C=CCC(OC(C)=O)[C@@H]1[C@@H](N(Cc2ccc(-c3ccccc3)cc2)C(=O)Cc2ccc(OC)cc2)c2cc(OCCCO)ccc2N1C(=O)Cc1ccc2ccccc2c1 (stereo not given in full) | 0.0549 | 0.142 (inactive) | -0.0841 | -0.112 | 0.064 | 0.49 | -0.149 | -0.493 | -0.0169 | -1.7
CCCCCN1CC=CC23O[C@@H]4/C=C\CCC(C)OC(=O)C4[C@H]2C(=O)N(C(C)CO)[C@@H]3C1=O (stereo not given in full) | -0.671 | -0.275 (inactive) | -0.127 | -0.14 | 0.536 | -0.0346 | 0.169 | 0.579 | -0.388 | -0.211
C=CCNC(=O)[C@@H]1[C@H]2C(=O)O[C@H](c3ccccc3)[C@H](c3ccccc3)N2[C@H](c2ccc(O)cc2)[C@@]12C(=O)N(C(=O)OCCOC)c1ccc(C#CCNC(N)=O)cc12 | 0.803 | 0.797 (inactive) | -0.0247 | -0.0393 | 0.552 | 0.737 | 0.731 | 1.16 | 0.155 | 1.1
